IL1B secr inh: inhibitors of inflammasome signaling (IL-1 beta secretion) | THP-1 LPS/ATP IL-1B secretion, AlphaLISA, 16 h; hits give low values | activity change, % at 57.5 µM | 360,000 compounds, 4.7% hits; in the data active = activity change below about -50%; inconclusive = mostly about -30% to -49%
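THP-1 cells pretreated 1 hr with compounds (up to 57.5 uM final), then stimulated with LPS (250 ng/mL final) plus ATP (1.25 mM final); secreted IL-1B measured by AlphaLISA after 16 hr, decreased signal indicating inhibition.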
DT40 TDP1 CPT: growth inhibition of DT40 Tdp1-/-;hTDP1 cells with camptothecin (screen for TDP1 inhibitors); chicken DT40 Tdp1-/-;hTDP1 cells + 20 nM CPT, ATP luminescence, 48 h; Potency, µM (titrated, usually from 46.2 µM), without a hit: at the top dose activity change, negative = growth inhibition, usual class: inhibitors; 420,000 compounds, 12% hits; AID 686979; note: potency is the fitted concentration of half-maximal effect; nearly all actives have a fitted effect of over 55% in size
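Chicken DT40 Tdp1-/- cells complemented with human TDP1, 400 cells/well, exposed to compounds plus 20 nM camptothecin for at least 48 h at 37 C; viability read as ATP content by CellTiter-Glo luminescence.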
TDP1 cell noCPT: qHTS for Inhibitors of human tyrosyl-DNA phosphodiesterase 1 (TDP1): qHTS in cells in absence of CPT | 420,000 compounds, 15% hits | DT40 Tdp1-/- hTDP1 cells, no CPT, ATP luminescence, 48 h | Potency, µM (top dose mostly 46.2 µM), inactives show top-dose activity change, negative = growth inhibition, actives largely listed as inhibitors; note: potency is the fitted concentration of half-maximal effect; nearly all actives have a fitted effect of over 55% in size
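Chicken DT40 Tdp1-/- cells stably complemented with human TDP1 were seeded at 400 cells/well with DMSO in place of 20 nM camptothecin. After compound pinning, cells grew at least 48 hr at 37 °C; viability read by CellTiter-Glo luminescence.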
HT1080 IDH1KD tx: HT-1080 IDH1 knockdown cell toxicity (counter line); HT-1080 IDH1 knockdown viability, ATP luminescence, 48 h; Potency, µM (series often up to 46.1 µM), inactives show at the top dose activity, negative = toxicity, usual class: cytotoxic; 360,000 compounds, 2% hits;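 note: potency is the fitted concentration of half-maximal effect; 0% = DMSO wells and -100% = cell-free medium wells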
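Assay cells: HT-1080 with IDH1 knockdown, 750 per well, RPMI/5% FBS. Exposure: 48 h at 37 °C following 2 h pre-incubation. Read: CellTiter-Glo luminescence; fitted concentration-response, curve class assigned.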
HT1080-NT tox: kills 2HG-producing HT-1080-NT fibrosarcoma cells. AID 686970. HT-1080-NT fibrosarcoma viability, CellTiter-Glo ATP luminescence, 48 h. 360,000 compounds, 1.6% hits. Potency, µM (series often up to 46.1 µM), without a hit: at the top dose activity, negative = less viability, actives largely listed as cytotoxic;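 note: NT is the 2HG producing partner of a matched IDH1 knockdown line; potency is the fitted concentration of half-maximal effect; 0% = DMSO-treated cells and -100% = media-only wells without cells; nearly all actives have a fitted effect of over 55% in size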
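750 cells/well, RPMI + 5% FBS; 2 h settle, compound pin-transfer, 48 h at 37 degrees C. CellTiter-Glo 10 min RT, luminescence. Normalized to DMSO and media-only wells.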
The depositor's hits bear a star; ? = inconclusive; · = not tested or not shown; [ ] = remark or other dose. This is a sample that favours compounds with a hit; in the whole collection about 19% have one here. Unless noted, calls come from the whole dose curve; as a rule, active = well fitted curve in the direction sought with a large enough effect; inconclusive = small, poorly fitted or top-dose-only effect, or another doubt; inactive = no such curve, though single readings can be large; an effect the other way counts as inactive or inconclusive. Unless noted, % is set by controls: 0 for no effect and ±100 for the full control effect.

SMILES	IL1B secr inh	DT40 TDP1 CPT	TDP1 cell noCPT	HT1080 IDH1KD tx	HT1080-NT tox
COc1ccc([N+](=O)[O-])cc1NC(=O)CSCc1ccc(Br)cc1	-27	?	?	-14%	-6%
COC(=O)[C@]1(Cc2ccccc2)N[C@H](CN(C)S(=O)(=O)c2ccc(C(C)(C)C)cc2)[C@@H]2C(=O)N(C)C(=O)[C@@H]21	-25	18µM*	?	5%	8%
CC1CCCCC12NC(=O)N(CC(=O)N(C)Cc1nc3ccccc3c(=O)[nH]1)C2=O (configuration not stated)	36	-4%	11%	-15%	0%
Nc1nc(=S)c2ncn([C@@H]3O[C@H](CO)[C@@H](O)[C@H]3O)c2[nH]1	0	1.6µM*	1.8µM*	0.92µM*	1.5µM*
O=C1N[C@H](Cc2ccccc2)COC(=O)[C@@H](Cc2ccc(F)cc2)CC/C=C/C[C@H]1CC(=O)N(CCO)Cc1ccccc1	?	18µM*	?	-26%	?
O=C(CCN1C(=O)c2ccccc2C1=O)N1CCC(c2ccccc2)C1 (configuration not stated)	12	-6%	-8%	7%	8%
O=c1oc(/C=C/c2ccc([N+](=O)[O-])s2)nc2ccccc12	-62*	?	?	-16%	-2%
CCCn1c(SCc2nc(-c3ccccc3OCC)no2)nnc1-c1ccc(Cl)cc1	·	?	18µM*	·	·
COc1ccc(C2CC(=O)c3ccccc3O2)cc1 (configuration not stated)	-60*	?	?	-1%	-5%
CCCCNC(=S)N=Nc1c(O)n(Cc2ccccc2)c2ccccc12	-27	16µM*	2.6µM*	3%	1%
CCOC(=O)c1sc(SC)c2c1CCCC2=O	19	-3%	-5%	12%	-1%
O=C(NC1CC1)C1=C[C@@H](C2CCCCC2)C[C@@H](OCCCCO)O1	13	-2%	-13%	1%	11%
CCN1CCN(CCCNC(=O)c2ccc(/C=C3/Sc4ccccc4N(Cc4ccccc4F)C3=O)cc2)CC1	?	16µM*	15µM*	15µM*	18µM*
COC(=O)Cn1c(=NC(=O)CSC(C)=O)sc2ccccc21	-13	?	?	2%	?
COc1ccc(NC(=O)CSc2ccc(F)cc2)cc1S(=O)(=O)N1CCCCC1	-5	21µM*	-85%	-29%	-6%
CN(c1ccccc1)S(=O)(=O)c1ccc(Cl)c(C(=O)NCc2ccccc2CN2CCCC2)c1	?	?	23µM*	-7%	-9%
CC(C)NC(=O)C1(C)CN(S(C)(=O)=O)CC(=O)N1C1CCCCCC1 (configuration not stated)	-2	-17%	-21%	21%	19%
O=C(O)CCCCCN1C(=O)/C(=C\c2ccc(-c3ccc(Cl)cc3)o2)SC1=S	6	?	?	-8%	4%
COc1ccccc1C(=O)C1CCCN(C(=O)c2cccc(Cn3cccn3)c2)C1 (configuration not stated)	-1	?	?	10%	-3%
COc1ccc2nc(Nc3ccc4c(c3)OCO4)sc2c1	?	-15%	-16%	?	?
CC1CCc2nn(CC(=O)NCc3ccco3)cc2C1 (configuration not stated)	-7	21µM*	?	-3%	-2%
CC(C)(C)[C@@H]1COC(=O)[C@@H](Cc2ccc(F)cc2)C/C=C\C[C@H](CC(=O)N(CCO)Cc2ccccc2)C(=O)N1	-19	23µM*	?	-10%	-9%
CC(=O)c1cccc(NC(=O)Cn2nc(-c3ccc(Cl)cc3)ccc2=O)c1	-15	-5%	8%	0%	0%
CC1(c2ccc3ccccc3c2)NC(=O)N(CC(=O)N2CCN(S(=O)(=O)c3ccccc3F)CC2)C1=O (configuration not stated)	-2	?	23µM*	?	-28%
Cc1ccccc1-c1nnc(-c2ccc(Cl)cc2)o1	17	-21%	-24%	17%	2%
SMILES	IL1B secr inh	DT40 TDP1 CPT	TDP1 cell noCPT	HT1080 IDH1KD tx	HT1080-NT tox
CCC(c1nnnn1Cc1ccco1)N1CCN(C(=O)c2ccco2)CC1 (configuration not stated)	5	-16%	-15%	1%	-5%
CCOC(=O)c1[nH]c(C)c(C(=O)Nc2cc(OC)ccc2OC)c1C	76	0.79µM*	0.56µM*	0.56µM*	0.63µM*
COc1cc(C(c2sc3nc(C)nn3c2O)N2CCC3(CC2)OCCO3)cc(OC)c1OC (configuration not stated)	6	16µM*	16µM*	1%	1%
COCCn1nnnc1C(c1ccc(OC)cc1OC)N1CCN(c2ccccc2)CC1 (configuration not stated)	1	-20%	-22%	0%	2%
Cn1cc(S(C)=O)c(=O)c2ccc(F)cc21 (configuration not stated)	·	0%	-1%	·	·
COc1cccc(NC(=O)N2CCN(S(C)(=O)=O)CC2)c1	12	25%	-10%	0%	1%
CN(C)S(=O)(=O)c1ccc2c(c1)C(=NNC(N)=O)c1cc(S(=O)(=O)N(C)C)ccc1-2	-1	16µM*	?	-3%	-18%
CNC(=O)/C(C#N)=C/c1c(N2CCN(c3ccccc3)CC2)nc2c(C)cccn2c1=O	-13	?	15µM*	2%	4%
CC(Oc1ccc([N+](=O)[O-])cc1Cl)C(=O)Nc1ccc(C(N)=O)cc1 (configuration not stated)	70	4%	-29%	-3%	-2%
O=C(Cc1ccc(NS(=O)(=O)c2ccc(F)cc2)cc1)NCc1ccccc1	19	?	23µM*	-4%[9.24 µM]	-17%
Cc1ccc(-n2cc(-c3ccccc3)c3c(NC4CCCC4)ncnc32)cc1	·	?	23µM*	·	·
CC(Sc1nc2c(cc1C#N)CCCCC2)C(=O)O (configuration not stated)	-11	-18%	-24%	-1%	-8%
COC(=O)/C(=C\c1ccc(O)cc1)c1nc2ccccc2[nH]1	-6	?	?	0%	9%
Cc1cc(NC(=O)C2CCCN(S(=O)(=O)c3cccc4nsnc34)C2)ccc1Br (configuration not stated)	·	10µM*	?	·	·
Cc1cc(Cl)ccc1OCC(=O)NCC1Cc2cc(-c3cnccn3)ccc2O1 (configuration not stated)	·	-3%	1%	·	·
O=C(c1c[nH]c2ccccc12)C(Cl)c1ccccc1 (configuration not stated)	-73*	23µM*	21µM*	?	-29%
CC[C@@H](C)[C@@H]1CN([C@@H](CN2CCC[C@H]2CN2C(N)=NC[C@H]2CC(C)C)C(C)C)C(=N)N1CCc1ccc(Cl)c(Cl)c1	-60*	?	?	0%	-2%
O=C(c1cc(Sc2ccc(Cl)cc2)nc2ccccc12)N1CCN(c2ccccn2)CC1	-7	?	?	-25%	?
CCOC(=O)c1cc(S(=O)(=O)Nc2c(C)cc(C)cc2C)[nH]n1	·	-12%	-27%	·	·
CCOC(=O)c1sc(=S)n(C)c1NC(=O)c1ccc(OC)cc1	-3	2.3µM*	21µM*	0%	1%
COc1ccc(-c2nc3ccc(Cl)cn3c2Cc2cccc(F)c2)cc1OC	0	23µM*	21µM*	?	?
Cc1ccccc1Nc1sc(C(=O)c2ccc(F)cc2)c(N)c1C(=O)NCCc1ccccc1	·	?	18µM*	·	·
CCN(Cc1ccccc1)S(=O)(=O)c1ccc(C(=O)N(CCCN(C)C)c2nc3c(F)cccc3s2)cc1	-77*	?	?	-18%	-2%
COC(=O)CC[C@H](N)C(=O)O	·	-3%	-28%	·	·
